Calls of active or inactive are those of the source. Cut-off read from the data, not from the text of the source, unless noted: active = inhibition above about 80%; inactive = the rest.
Legend:
[1] = growth inhibition, single agent or in combination, cell-based, chromothripsis tumors, cisplatin or BGB combos (AID 1671449); settings: LFS_MB_P medulloblastoma cells;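 note: cells exposed for 96 hours; 0% = vehicle DMSO and 100% = killing by high DMSO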
[2] = growth inhibition, single agent and combos, cell-based, chromothripsis tumors, cisplatin or BGB combos (AID 1671450); settings: HDN33 neuroblastoma cells, stronger effect = higher value;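 note: cells exposed to compound for four days; 0% = vehicle DMSO and 100% = cell killing by high DMSO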
[3] = growth inhibition, single agents and combos, ICB984, cell-based, cisplatin or BGB combos, synergistic combos for chromothripsis tumors (AID 1671451; call rule not given here;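 note: cells exposed for 96 hours before readout; 0% = vehicle DMSO and 100% = killing by high DMSO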); settings: ICB984 medulloblastoma cells, drug combinations, stronger effect = higher value
[4] = growth inhibition, single agents and combos, LFS_MB_1R, cell-based, cisplatin or BGB combos, synergistic combos for chromothripsis tumors (AID 1671452); settings: LFS_MB_1R medulloblastoma cells, stronger effect = higher value;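 note: cells exposed for 96 hours before readout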
[5] = growth inhibition, single agents and combos, HTB85, cell-based, BGB or cisplatin IC20 combos, synergistic combos for chromothripsis tumors (AID 1671453); settings: HTB85 osteosarcoma cells, drug combinations, stronger effect = higher value;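 note: cells exposed for 96 hours before readout; 0% = vehicle DMSO and 100% = high DMSO killing control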
[6] = growth inhibition, single agents and combos, CRL2098, cell-based, BGB or cisplatin IC20 combos, synergistic combos for chromothripsis tumors (AID 1671454); settings: CRL2098 osteosarcoma cells, drug combinations, stronger effect = higher value;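 note: cells exposed for 96 h before readout; 0% = vehicle DMSO and 100% = killing by high DMSO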
[7] = growth inhibition, single agents and combos, HD-MB03, cell-based, BGB or cisplatin IC20 combos, synergistic combos for chromothripsis tumors (AID 1671455; in the data active = inhibition above about 83%;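 note: 0% = vehicle DMSO and 100% = high DMSO as cytotoxic control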); settings: HD-MB03 medulloblastoma cells, stronger effect = higher value
[8] = growth inhibition, single agents and combos, UWB1.289, cell-based, BGB or cisplatin combos, synergistic combos for chromothripsis tumors (AID 1671456); settings: UWB1.289 ovarian carcinoma cells, stronger effect = higher value;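 note: cells exposed to compound for four days; 0% = vehicle DMSO and 100% = killing by high DMSO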
[9] = growth inhibition, single agents and combos, LFS_MB_2R, cell-based, cisplatin combos, synergistic combos for chromothripsis tumors (AID 1671457); settings: LFS_MB_2R medulloblastoma cells, stronger effect = higher value;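 note: cells exposed to compound for four days before readout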
[10] = growth inhibition, MDA-MB-436, cell-based, BGB or cisplatin combos, synergistic combos for chromothripsis tumors (AID 1671458; call rule not given here;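 note: cells exposed for 96 hours; 0% = vehicle DMSO and 100% = killing by high DMSO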); settings: MDA-MB-436 breast carcinoma growth inhibition, drug combinations, stronger effect = higher value
[11] = UWB1.289_BRCA1 ovarian cancer growth, cell-based, BGB or cisplatin combinations (AID 1671459); settings: UWB1.289 BRCA1 ovarian carcinoma, drug combinations, stronger effect = higher value
[12] = drug combination toxicity in non-malignant astrocytes – cell-based, BGB or cisplatin IC20 combos, cytotoxicity control for chromothriptic childhood tumor combination screen (AID 1671460); settings: Human astrocytes, viability inhibition, drug combinations, at 0.5 µM, stronger effect = higher value;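 note: cells exposed to compounds for 96 hours before viability readout; 0% = vehicle and 100% = killing control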
[13] = BT084 cell growth, single and combined drugs, ICGC_MB145, cisplatin and BGB IC40 combos (AID 1671461); settings: BT084 medulloblastoma cells, drug combinations, stronger effect = higher value;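 note: cells exposed to drugs for 96 hours; 0% = vehicle DMSO and 100% = high DMSO full killing control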
[14] = RCMB18 cell growth, single agent and combined, cisplatin and BGB IC40 combos (AID 1671462); settings: RCMB18 medulloblastoma cells, stronger effect = higher value;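 note: cells exposed to compound for four days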
[15] = CRL1545 cell growth, single agent and combined, cisplatin and BGB IC20 combos (AID 1671464); settings: CRL1545 osteosarcoma cells, stronger effect = higher value;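 note: cells exposed to compound for 96 hours before readout; 0% = vehicle DMSO and 100% = high DMSO killing control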
[16] = at 0.5 µM, stronger effect = higher value
[17] = measured here: combination with BGB IC20, at 0.005 µM
[18] = measured here: combination with BGB IC40, at 0.005 µM
[19] = measured here: combination with BGB IC40, at 0.05 µM
[20] = measured here: combination with cisplatin, at 0.5 µM, stronger effect = higher value
[21] = measured here: combination with cisplatin, at 5 µM, stronger effect = higher value
[22] = measured here: with BGB IC20 combination, at 0.5 µM
[23] = measured here: with cisplatin IC20 combination, at 0.5 µM
[24] = measured here: 5 uM single agent, at 5 µM
[25] = measured here: combination with cisplatin, at 0.5 µM
[26] = measured here: combination with cisplatin, at 5 µM
[27] = measured here: with BGB IC20, at 0.5 µM
[28] = measured here: with BGB IC20, at 5 µM
[29] = measured here: with cisplatin IC20, at 0.5 µM
[30] = measured here: with cisplatin IC20, at 5 µM
[31] = measured here: combination with BGB at IC20, at 0.5 µM
[32] = measured here: combination with cisplatin at IC20, at 0.5 µM
[33] = measured here: combo with BGB at IC20, at 0.5 µM
[34] = measured here: combo with cisplatin at IC20, at 0.5 µM
[35] = measured here: inhibition with BGB combination, at 0.05 µM
[36] = measured here: inhibition with cisplatin combination, at 0.05 µM
[37] = measured here: BGB combination, at 0.5 µM
[38] = measured here: BGB combination, at 5 µM
[39] = measured here: cisplatin combination, at 0.5 µM
[40] = measured here: cisplatin combination, at 5 µM
[41] = BGB combination, concentration series, at 5 µM
[42] = cisplatin combination, concentration series, at 5 µM
[43] = measured here: combo with BGB IC20
[44] = measured here: combo with cisplatin IC20
[45] = cisplatin combination, at 0.5 µM
[46] = measured here: BGB IC40 combination 0.05 uM, at 0.05 µM
[47] = measured here: BGB IC40 combination, at 0.05 µM

In the case of `NC(=O)c1ncn(C2OC(CO)C(O)C2O)c1O` (stereo unspecified), the inhibition [1, 16] is reported as -12.6% (inactive), the inhibition [1, 17] is reported as -7.32% and the inhibition [1, 18] is reported as -2.51%. The inhibition [1, 19] was -10.8%, the inhibition [1, 20] was -6.4% and the inhibition [1, 21] was -30%. For the same compound, the inhibition ([2]; BGB combo, at 5 µM) was 5.04%, the inhibition ([2]; at 0.5 µM) was 6.65% (inactive) and the inhibition ([2]; cisplatin combo, at 5 µM) was -12.8%. The inhibition [2, 22] was 16.7%, the inhibition [2, 23] was 12.5% and the inhibition ([2]; single agent, at 5 µM) was -11%. For the same compound, the inhibition ([3]; BGB IC20 combo, at 0.005 µM) was 6.56%, the inhibition ([3]; BGB IC40 combo, at 0.005 µM) was -22.2% and the inhibition ([3]; BGB IC40 combo, at 0.05 µM) was -25%. The inhibition ([3]; at 0.5 µM) was -19.3% (inactive), the inhibition ([3]; cisplatin combo, at 0.05 µM) was -25% and the inhibition ([3]; cisplatin combo, at 0.5 µM) was -21.3%. For the same compound, the inhibition ([3]; cisplatin combo, at 5 µM) was 9.18%, the inhibition [3, 24] was -10.8% and the inhibition ([4]; at 0.5 µM) was -1.69% (inactive). For the same compound, the inhibition [4, 19] was 11.9%, the inhibition [4, 25] was 14.5% and the inhibition [4, 26] was 1.36%. For the same compound, the inhibition ([5]; at 0.5 µM) was -21.2% (inactive), the inhibition [5, 27] was -45.8% and the inhibition [5, 28] was -14%. The inhibition [5, 29] was -13.3%, the inhibition [5, 30] was 26.5% and the inhibition ([5]; single agent, at 5 µM) was 4.97%. For the same compound, the inhibition ([6]; at 0.5 µM) was -22.6% (inactive), the inhibition [6, 31] was -31.9% and the inhibition [6, 32] was -21.8%. The inhibition ([7]; at 0.5 µM) was -5.96% (inactive), the inhibition [7, 33] was -11.6% and the inhibition [7, 34] was 0.212%. The inhibition ([8]; at 0.5 µM) was 2.16% (inactive), the inhibition [8, 35] was -15.4% and the inhibition [8, 36] was -3.17%. The inhibition ([9]; at 0.5 µM) was -17.9% (inactive), the inhibition [9, 25] was -10.4% and the inhibition [9, 26] was -9.64%. For the same compound, the inhibition ([10]; at 0.5 µM) was -15.6% (inactive), the inhibition [10, 37] was -16% and the inhibition [10, 38] was -1.99%. The inhibition [10, 39] was -28.5%, the inhibition [10, 40] was -10.8% and the inhibition [11, 41] was 5.96%. For the same compound, the inhibition ([11]; at 0.5 µM) was 2.34% (inactive), the inhibition [11, 42] was 12.4% and the inhibition [12] was -5.39% (inactive). For the same compound, the inhibition [12, 43] was -5.58%, the inhibition [12, 44] was -13.5% and the inhibition ([13]; at 0.5 µM) was -0.897% (inactive). For the same compound, the inhibition [13, 45] was 6.23%, the inhibition ([13]; cisplatin combination, at 5 µM) was -20.7% and the inhibition [13, 46] was 5.17%. The inhibition ([13]; single agent, at 5 µM) was -12.6%, the inhibition ([14]; at 0.5 µM) was -9.69% (inactive) and the inhibition ([14]; cisplatin combo, at 5 µM) was 0.143%. The inhibition [14, 47] was -17.2%, the inhibition [14, 25] was 9.55% and the inhibition ([14]; single agent, at 5 µM) was -31.2%. For the same compound, the inhibition ([15]; at 0.5 µM) was -13.2% (inactive), the inhibition [15, 22] was 2.45% and the inhibition [15, 23] was -21%. It also gave an inhibition ([15]; single agent, at 0.05 µM) of 13% and an inhibition ([15]; single agent, at 5 µM) of 22.2%.
In the case of `C[C@@H]1O[C@@H](O[C@@H]2[C@@H](O)[C@H](OCCc3ccc(O)c(O)c3)O[C@H](CO)[C@H]2OC(=O)C=Cc2ccc(O)c(O)c2)[C@H](O)[C@H](O)[C@H]1O`, the inhibition [1, 16] is reported as -19.7% (inactive), the inhibition [1, 17] is reported as -7.94% and the inhibition [1, 18] is reported as -47.4%. The inhibition [1, 19] was -17.9%, the inhibition [1, 20] was -14.4% and the inhibition [1, 21] was -15.6%. For the same compound, the inhibition ([2]; BGB combo, at 5 µM) was -0.831%, the inhibition ([2]; at 0.5 µM) was 5.6% (inactive) and the inhibition ([2]; cisplatin combo, at 5 µM) was 41%. For the same compound, the inhibition [2, 22] was 2.02%, the inhibition [2, 23] was 15.9% and the inhibition ([2]; single agent, at 5 µM) was 21.8%. For the same compound, the inhibition ([3]; BGB IC20 combo, at 0.005 µM) was -21.2%, the inhibition ([3]; BGB IC40 combo, at 0.005 µM) was -5.21% and the inhibition ([3]; BGB IC40 combo, at 0.05 µM) was -11.9%. The inhibition ([3]; at 0.5 µM) was -18.6% (inactive), the inhibition ([3]; cisplatin combo, at 0.05 µM) was -17.7% and the inhibition ([3]; cisplatin combo, at 0.5 µM) was -31.1%. For the same compound, the inhibition ([3]; cisplatin combo, at 5 µM) was -7.59%, the inhibition [3, 24] was -11% and the inhibition ([4]; at 0.5 µM) was -31.7% (inactive). It also gave an inhibition [4, 19] of -26.1%, an inhibition [4, 25] of -49.4% and an inhibition [4, 26] of -50.3%. The inhibition ([5]; at 0.5 µM) was -2.22% (inactive), the inhibition [5, 27] was 11% and the inhibition [5, 28] was -2.54%. For the same compound, the inhibition [5, 29] was -24.2%, the inhibition [5, 30] was 13.7% and the inhibition ([5]; single agent, at 5 µM) was 14.4%. The inhibition ([6]; at 0.5 µM) was -20.3% (inactive), the inhibition [6, 31] was -22.9% and the inhibition [6, 32] was -10.2%. The inhibition ([7]; at 0.5 µM) was -12.4% (inactive), the inhibition [7, 33] was -18% and the inhibition [7, 34] was -15.8%. For the same compound, the inhibition ([8]; at 0.5 µM) was 2.22% (inactive), the inhibition [8, 35] was -13.4% and the inhibition [8, 36] was -3.75%. The inhibition ([9]; at 0.5 µM) was -23.2% (inactive), the inhibition [9, 25] was -31.6% and the inhibition [9, 26] was -36.7%. For the same compound, the inhibition ([10]; at 0.5 µM) was -13.3% (inactive), the inhibition [10, 37] was -5.37% and the inhibition [10, 38] was -8.31%. The inhibition [10, 39] was -39.6%, the inhibition [10, 40] was -30.4% and the inhibition [11, 41] was -4.79%. For the same compound, the inhibition ([11]; at 0.5 µM) was 2.12% (inactive), the inhibition [11, 42] was 23.8% and the inhibition [12] was 3.51% (inactive). The inhibition [12, 43] was -0.074%, the inhibition [12, 44] was 5.26% and the inhibition ([13]; at 0.5 µM) was -15.3% (inactive). For the same compound, the inhibition [13, 45] was -21.1%, the inhibition ([13]; cisplatin combination, at 5 µM) was -157% and the inhibition [13, 46] was -26.5%. For the same compound, the inhibition ([13]; single agent, at 5 µM) was -19.8%, the inhibition ([14]; at 0.5 µM) was -0.47% (inactive) and the inhibition ([14]; cisplatin combo, at 5 µM) was 8.1%. It also gave an inhibition [14, 47] of -349%, an inhibition [14, 25] of -0.428% and an inhibition ([14]; single agent, at 5 µM) of -0.98%. The inhibition ([15]; at 0.5 µM) was 3.16% (inactive), the inhibition [15, 22] was -11.9% and the inhibition [15, 23] was 9.28%. For the same compound, the inhibition ([15]; single agent, at 0.05 µM) was -3.32% and the inhibition ([15]; single agent, at 5 µM) was 19.3%.

Source: PubChem BioAssay
